Where “and” joins values, the source holds several entries; their conditions need not be identical. Equal values may be shown once. Records with an inconclusive call do not appear. Where a call stands in place of a potency, no number is given. A number with no mark means an inactive call. Calls of active or inactive are those of the source. Unless noted, the call rests on the fitted dose curve; in most records, active means well fitted curve in the direction sought with a large enough effect in the repeat runs; inconclusive means weak or mixed curves; inactive means no such curve, though single readings can be large; an effect the other way counts as inactive or inconclusive.
Columns and labels:
[1] = qHTS assay to identify small molecule agonists of the constitutive androstane receptor (CAR) signaling pathway - cell viability counter screen (AID 1224836); further: nearly all actives have a fitted effect of over 45% in size; further: potency means the concentration at half of the fitted maximal effect
Summary of the method: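 Using CellTiter-Fluor, viability of HepG2 cells harbouring hCAR and CYP2B6-2.2kb was measured following 23 h incubation with a 15-concentration compound series plus PK11195 (0.75 uM final).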

[2] = qHTS assay to identify small molecule antagonists of the constitutive androstane receptor (CAR) signaling pathway - cell viability counter screen (AID 1224837); further: nearly all actives have a fitted effect of over 45% in size; further: potency means the concentration at half of the fitted maximal effect
Summary of the method: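 Read-out: CellTiter-Fluor fluorescence after 23 hr at 37 C/5% CO2. Cells: HepG2 double-stable for hCAR and CYP2B6-2.2kb. Compounds tested at 15 concentrations in the presence of CITCO, final concentration 50 nM.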

[3] = biological target: Nuclear receptor subfamily 1 group I member 3 (Homo sapiens) (UniProt Q14994); assay: qHTS assay to identify small molecule agonists of the constitutive androstane receptor (CAR) signaling pathway (AID 1224839); further: nearly all actives have a fitted effect of over 15% in size; further: potency means the concentration at half of the fitted maximal effect;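 on activation: HepG2 cells stably carrying human CAR and a CYP2B6 luciferase reporter; series mostly up to about 92 µM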
Summary of the method: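 Double-stable HepG2 cells (hCAR, CYP2B6-2.2kb) seeded 4 h before compound addition. Exposure 24 h with 0.75 uM PK11195 final. Luciferase detected by ONE-Glo.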

[4] = qHTS assay to identify small molecule antagonists of the estrogen related receptor signaling pathway with the pleiotropic PPARgamma coactivator (PGC) from Tox21 10K library - cell viability counter screen (AID 1224840; active means well fitted cell-killing curve with a large enough effect in the repeat runs, not every such curve was filed as active; further: nearly all actives have a fitted effect of over 40% in size; further: potency means the concentration at half of the fitted maximal effect)
Summary of the method: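 Fluorescence read-out of CellTiter-Fluor viability reagent, added after cells had been exposed to compound in DMSO for 17.5 h at 37 C; 30 min development at 37 C/5% CO2. Cells: PGC/ERR line, 2,000/well.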

[5] = biological target: Thyrotropin receptor (Homo sapiens) (UniProt P16473); assay: qHTS assay to identify small molecule agonists of the thyroid stimulating hormone receptor (TSHR) signaling pathway (AID 1224843; calls by dose curve; further: nearly all actives have a fitted effect of over 45% in size; further: potency means the concentration at half of the fitted maximal effect)
Summary of the method: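 A cell-based cAMP HTRF format was run in TSHR-transfected HEK293 cells, 800 per well. Treatment: 30 min, room temperature. Detection: 1 h with labelled cAMP and anti-cAMP cryptate. Concentration-response over 15 points, three replicates.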

[6] = qHTS assay to identify small molecule agonists of H2AX (AID 1224845; active means well fitted activation curve with a large enough effect in the signal ratio in the repeat runs, not every such curve was filed as active; the % refers to the signal ratio; further: potency means the concentration at half of the fitted maximal effect)
Summary of the method: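 Phospho-H2AX Ser139 measured by HTRF (ex 320 nm; em 665 and 620 nm) after 24 hr antibody incubation. Compounds, 15 concentrations, 0.76% DMSO, were applied to CHO-K1 cells for 3hr at 37C before lysis.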

[7] = qHTS assay to identify small molecule agonists of the hypoxia (HIF-1) signaling pathway - cell viability counter screen (AID 1224844; calls by dose curve; further: nearly all actives have a fitted effect of over 50% in size; further: potency means the concentration at half of the fitted maximal effect)
Summary of the method: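 CellTiter-Glo luminescence read-out, 30 min RT, taken in the same wells as the beta-lactamase HRE reporter assay; HRE-bla ME-180 cells, 0.5% dialyzed FBS, 17 hr compound treatment at 37C, 5% CO2.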

[8] = qHTS assay to identify small molecule agonists of the estrogen related receptor signaling pathway with the pleiotropic PPARgamma coactivator (PGC) from Tox21 10K library (AID 1224842); further: nearly all actives have a fitted effect of over 15% in size
Summary of the method: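 Luminescence from One-Glo (30 min, room temperature) measured after PGC/ERR cells had 18 h at 37 C with pinned compound (23 nL in DMSO). Cells had been seeded at 2,000 per well and pre-incubated 6 h.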

[9] = qHTS assay to identify small molecule antagonists of the estrogen related receptor signaling pathway with the pleiotropic PPARgamma coactivator (PGC) from Tox21 10K library (AID 1224841; call rule not given here; further: actives are mostly falling curves and most rising ones were filed inactive; nearly all actives have a fitted effect of over 50% in size; further: potency means the concentration at half of the fitted maximal effect)
Summary of the method: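 Luminescence read-out (One-Glo luciferase reagent, 30 min at room temperature) from PGC/ERR cells exposed to DMSO-dissolved test compounds for 18 h at 37 C; cells, 2,000 per well, had been preincubated 6 h before compound transfer.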

[10] = biological target: Nuclear receptor subfamily 1 group I member 3 (Homo sapiens) (UniProt Q14994); assay: qHTS assay to identify small molecule antagonists of the constitutive androstane receptor (CAR) signaling pathway (AID 1224838);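 further: HepG2 cells stably expressing hCAR with CYP2B6 luciferase reporter stimulated by CITCO; nearly all actives have a fitted effect of over 40% in size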
Summary of the method: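 Read-out: ONE-Glo luciferase luminescence after 30 min at room temperature. HepG2-CYP2B6-hCAR double-stable cells, compounds in 15-point titration plus 50 nM CITCO final, 24 h at 37 C/5% CO2.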

Chain of Thyrotropin receptor (Homo sapiens) (P16473 whole entry, looked up): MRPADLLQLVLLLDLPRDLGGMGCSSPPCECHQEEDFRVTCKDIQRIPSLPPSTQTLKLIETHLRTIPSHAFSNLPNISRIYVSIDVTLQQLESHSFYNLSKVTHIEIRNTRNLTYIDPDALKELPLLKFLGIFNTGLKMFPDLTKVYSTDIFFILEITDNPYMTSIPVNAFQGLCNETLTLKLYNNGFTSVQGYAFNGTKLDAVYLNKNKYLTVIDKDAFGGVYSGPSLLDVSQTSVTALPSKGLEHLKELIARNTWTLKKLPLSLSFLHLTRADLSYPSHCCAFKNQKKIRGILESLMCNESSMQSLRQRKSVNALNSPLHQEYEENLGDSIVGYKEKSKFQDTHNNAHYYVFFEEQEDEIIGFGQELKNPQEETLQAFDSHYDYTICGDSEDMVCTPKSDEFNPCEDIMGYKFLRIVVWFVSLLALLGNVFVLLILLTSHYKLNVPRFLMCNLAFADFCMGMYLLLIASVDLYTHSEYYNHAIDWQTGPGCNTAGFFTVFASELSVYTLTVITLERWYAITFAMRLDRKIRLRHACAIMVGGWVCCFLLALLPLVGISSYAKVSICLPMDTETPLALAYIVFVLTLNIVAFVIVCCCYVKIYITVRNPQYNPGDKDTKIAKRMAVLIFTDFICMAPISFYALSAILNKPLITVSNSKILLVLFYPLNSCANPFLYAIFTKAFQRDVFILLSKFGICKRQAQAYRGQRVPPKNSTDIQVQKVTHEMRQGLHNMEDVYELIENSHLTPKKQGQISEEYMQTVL
Chain of Nuclear receptor subfamily 1 group I member 3 (Homo sapiens) (Q14994 whole entry, looked up): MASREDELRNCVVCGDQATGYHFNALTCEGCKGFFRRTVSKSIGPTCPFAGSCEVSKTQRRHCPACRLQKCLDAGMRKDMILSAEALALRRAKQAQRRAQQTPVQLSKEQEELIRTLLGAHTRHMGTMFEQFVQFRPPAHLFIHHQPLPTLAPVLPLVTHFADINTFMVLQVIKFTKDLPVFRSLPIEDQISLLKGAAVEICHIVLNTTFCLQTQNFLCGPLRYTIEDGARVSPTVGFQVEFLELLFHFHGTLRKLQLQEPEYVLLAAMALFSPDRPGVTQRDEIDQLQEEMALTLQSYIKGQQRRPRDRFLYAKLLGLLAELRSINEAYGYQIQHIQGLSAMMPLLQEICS

Structure (SMILES)	Potency [1]	Potency [2]	Potency [3]	Potency [4]	Potency [5]	Potency [6]	Potency [7]	Potency [8]	Potency [9]	Potency [10]	activation [3]	activation [8]
O=CC(Br)(Br)Br	30.5 µM (active)	27.2 µM (active)	inactive	15.3 µM (active)	30.5 µM (active)	31.8 µM (active)	–	–	–	–	–	–
CCCCCCCCCBr	inactive	inactive	inactive	inactive	inactive	inactive	inactive	–	–	–	–	–
CC(=O)/C=C/c1ccc2c(c1)OCO2	inactive	inactive	inactive	–	–	–	inactive	inactive	–	–	–	–
Oc1ccc(C(c2ccc(O)cc2)(C(F)(F)F)C(F)(F)F)cc1	inactive	inactive	4.31 µM (active) and 5.45 µM (active)	–	30.5 µM (active)	–	inactive	inactive	60.8 µM (active)	–	–	–
CC1CCC(C(C)C)C(OC(=O)c2ccccc2N)C1 (centres undefined)	inactive	inactive	–	–	inactive	88.5 µM (active)	38.4 µM (active)	inactive	–	inactive	–	–
CC1(C)C(/C=C(\Cl)C(F)(F)F)C1C(=O)OC(C#N)c1cccc(Oc2ccccc2)c1 (centres undefined)	inactive	inactive	inactive	inactive	inactive	inactive	inactive	–	–	–	–	–
[Cl][Sn]([c]1ccccc1)([c]1ccccc1)[c]1ccccc1	3.66 µM (active)	2.06 µM (active)	–	0.82 µM (active)	–	0.677 µM (active)	–	–	0.82 µM (active)	–	-23.6% [at 19 µM]	-35.3% [at 19 µM]
CCS(=O)(=O)c1cccnc1S(=O)(=O)NC(=O)Nc1nc(OC)cc(OC)n1	inactive	inactive	54.5 µM (active)	inactive	inactive	inactive	inactive	inactive	–	–	–	–
CS(=O)(=O)c1ccc(C(=O)C2C(=O)CCCC2=O)c([N+](=O)[O-])c1	inactive	inactive	inactive	inactive	–	–	–	inactive	31.2 µM (active)	–	–	–
C[C@]12CC[C@H]3[C@@H](CCC4=CC(=O)CC[C@@]43C)[C@@H]1CC[C@@H]2O	inactive	inactive	inactive	inactive	–	–	inactive	–	–	–	–	–
N#C/C=C/C#N	inactive	inactive	64 µM (active)	inactive	inactive	inactive	–	–	–	–	–	–
CC(=O)O[C@H]1CC[C@@]2(C)C(=CC[C@@H]3[C@@H]2CC[C@]2(C)C(=O)CC[C@@H]32)C1	inactive	inactive	inactive	inactive	inactive	–	–	–	–	–	–	–
CCCN(CC)CC1COC2(CCC(C(C)(C)C)CC2)O1 (centres undefined)	inactive	inactive	inactive	inactive	inactive	inactive	inactive	–	–	–	–	–
N#CNC#N	inactive	inactive	inactive	inactive	inactive	inactive	inactive	–	–	–	–	–
CCN	inactive	inactive	inactive	inactive	inactive	inactive	inactive	–	–	–	–	–
C=CCOC(N)=O	inactive	inactive	inactive	inactive	inactive	inactive	inactive	inactive	inactive	–	–	–
[Hg+2].[I-].[I-]	34.4 µM (active)	30.6 µM (active)	inactive	4.33 µM (active)	–	–	1.95 µM (active)	–	–	–	–	–
O=C(CCl)Nc1ccccc1	48.6 µM (active)	48.6 µM (active)	inactive	24.3 µM (active)	inactive	80 µM (active)	–	inactive	8.63 µM (active)	–	–	–
Cc1cc(C(F)(C(F)(F)F)C(F)(F)F)ccc1NC(=O)c1cccc(I)c1C(=O)NC(C)(C)CS(C)(=O)=O	inactive	inactive	inactive	inactive	inactive	inactive	–	inactive	–	–	–	–
ClC1=C(Cl)[C@]2(Cl)[C@@H]3[C@@H](Cl)[C@@H](Cl)C[C@@H]3[C@@]1(Cl)C2(Cl)Cl	inactive	inactive	inactive	–	–	inactive	inactive	inactive	inactive	–	–	–
O=c1ssc(Cl)c1Cl	61.1 µM (active)	54.5 µM (active)	inactive	–	–	inactive	17.4 µM (active)	inactive	–	–	–	–
Cc1cc(Cl)ccc1O[C@H](C)C(=O)O	inactive	inactive	inactive	inactive	–	inactive	inactive	–	–	–	–	–
CC(C)(C)c1cc([N+](=O)[O-])cc(C(C)(C)C)c1O	19.3 µM (active)	21.7 µM (active)	5.45 µM (active)	13.7 µM (active)	inactive	inactive	inactive	inactive	2.73 µM (active)	–	–	–
NC(=O)c1ccc(N)nc1	inactive	inactive	–	–	–	inactive	15.5 µM (active)	–	–	inactive	–	–

— PubChem BioAssay (Tox21)
